According to PubChem BioAssay (EPA / NIEHS):
Inconclusive results are not listed. Active and inactive are the calls of the source. Rule for the calls, unless noted: active = hit-call score of the fitted dose curve at least 0.9, where 1 is the maximum; inactive = score below 0.9.

Columns and labels:
[1] = biological target: Glucocorticoid receptor (Homo sapiens) (UniProt P04150); assay: ATG_GR_TRANS: Attagene TRANS-FACTORIAL HepG2 Assay for human Glucocorticoid Receptor (GR) (AID 2282978; active = hit-call score of the fitted dose curve at least 0.9, where 1 is the maximum;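 note: activators score as hits since higher reporter transcript over DMSO is fitted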); conditions: HepG2 Attagene TRANS GR reporter, mRNA transcription
Chain of Glucocorticoid receptor (Homo sapiens) (P04150 whole entry, looked up, the tested form may be a part): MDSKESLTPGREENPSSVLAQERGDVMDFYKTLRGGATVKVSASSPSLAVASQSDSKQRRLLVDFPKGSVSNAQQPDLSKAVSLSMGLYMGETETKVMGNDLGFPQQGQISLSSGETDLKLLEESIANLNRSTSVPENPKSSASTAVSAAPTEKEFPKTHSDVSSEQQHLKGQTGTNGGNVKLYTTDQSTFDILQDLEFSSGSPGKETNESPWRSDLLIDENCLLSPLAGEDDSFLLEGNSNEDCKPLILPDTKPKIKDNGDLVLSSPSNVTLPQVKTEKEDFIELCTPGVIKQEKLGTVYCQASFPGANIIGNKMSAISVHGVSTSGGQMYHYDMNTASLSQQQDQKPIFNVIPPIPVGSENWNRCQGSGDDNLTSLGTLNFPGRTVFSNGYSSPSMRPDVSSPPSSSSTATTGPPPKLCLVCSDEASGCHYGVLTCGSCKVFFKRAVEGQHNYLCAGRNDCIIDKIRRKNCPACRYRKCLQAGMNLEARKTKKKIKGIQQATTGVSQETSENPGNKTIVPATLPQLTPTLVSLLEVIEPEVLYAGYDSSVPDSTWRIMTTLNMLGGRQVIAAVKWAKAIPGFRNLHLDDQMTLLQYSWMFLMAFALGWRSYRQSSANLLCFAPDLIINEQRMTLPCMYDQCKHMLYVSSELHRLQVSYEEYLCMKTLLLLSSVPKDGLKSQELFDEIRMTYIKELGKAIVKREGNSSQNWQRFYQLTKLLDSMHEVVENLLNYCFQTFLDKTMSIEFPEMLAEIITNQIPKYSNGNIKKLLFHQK
How it was run: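 HepG2 cells transiently transfected with multiplexed reporter units in which chimeric NR-GAL4 proteins drive GAL4-UAS reporters; 24 h compound exposure. Reporter mRNA measured by RT-PCR, 6-FAM labelling, HpaI digestion and capillary electrophoresis; gain-of-signal fitted versus DMSO.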

[2] = ATG_M_06_TRANS: Attagene TRANS-FACTORIAL HepG2 Assay for M06 Transcription Factor (Internal Marker) (AID 2282983; active = hit-call score of the fitted dose curve at least 0.9, where 1 is the maximum); conditions: HepG2 Attagene TRANS M06 internal marker reporter
How it was run: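 Multi-reporter-transfected HepG2, 24 h treatment; reporter transcripts quantified via RT-PCR, primer-extension labelling and CE. DMSO-normalized gain-of-signal fit.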

[3] = ATG_M_32_TRANS: Attagene TRANS-FACTORIAL HepG2 Assay for M32 Transcription Factor (Internal Marker) (AID 2282984; active = hit-call score of the fitted dose curve at least 0.9, where 1 is the maximum;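 note: transcript level of a background control reporter unit measured by RT-PCR and capillary electrophoresis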); conditions: HepG2 Attagene TRANS M32 internal marker reporter
How it was run: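 Internal background reporter in transfected HepG2: after 24 h chemical exposure, RNA reverse-transcribed, reporter cDNA amplified, fluorescently labelled and HpaI-cut, then sized by capillary electrophoresis. Gain of signal fitted against DMSO control.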

[4] = biological target: Nuclear receptor subfamily 4 group A member 2 (Homo sapiens) (UniProt P43354); assay: ATG_NURR1_TRANS: Attagene TRANS-FACTORIAL HepG2 Assay for human Nuclear Receptor Related Protein 1 (NURR1) (AID 2282985; active = hit-call score of the fitted dose curve at least 0.9, where 1 is the maximum); conditions: HepG2 Attagene TRANS reporter, mRNA readout
Chain of Nuclear receptor subfamily 4 group A member 2 (Homo sapiens) (P43354 whole entry, looked up, the tested form may be a part): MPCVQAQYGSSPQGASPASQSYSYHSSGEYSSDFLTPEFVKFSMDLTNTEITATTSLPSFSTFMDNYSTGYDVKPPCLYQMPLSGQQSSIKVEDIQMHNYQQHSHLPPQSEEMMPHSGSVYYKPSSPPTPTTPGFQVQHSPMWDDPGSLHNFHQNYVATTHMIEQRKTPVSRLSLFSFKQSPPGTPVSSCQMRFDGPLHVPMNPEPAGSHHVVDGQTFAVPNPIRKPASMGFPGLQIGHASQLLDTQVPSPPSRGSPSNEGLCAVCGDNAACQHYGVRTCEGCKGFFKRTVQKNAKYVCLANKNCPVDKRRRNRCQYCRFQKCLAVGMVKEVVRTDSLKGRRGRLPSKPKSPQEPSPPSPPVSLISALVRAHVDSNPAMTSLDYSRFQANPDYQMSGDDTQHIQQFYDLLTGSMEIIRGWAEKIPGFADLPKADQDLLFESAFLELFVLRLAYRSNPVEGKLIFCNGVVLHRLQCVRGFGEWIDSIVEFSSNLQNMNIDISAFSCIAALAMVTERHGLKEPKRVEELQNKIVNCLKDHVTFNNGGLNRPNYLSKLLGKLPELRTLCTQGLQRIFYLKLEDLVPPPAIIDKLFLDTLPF
How it was run: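 Reporter transcript induction, measured by RT-PCR with fluorescent labelling, HpaI digestion and capillary electrophoresis, after 24 hr dosing of human HepG2 cells transiently expressing an exogenous NR-Gal4 fusion with GAL4-UAS-driven reporters; DMSO as baseline.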

[5] = biological target: Transcriptional activator Myb (Homo sapiens) (UniProt P10242); assay: ATG_Myb_CIS: Attagene CIS-FACTORIAL HepG2 Assay for human Myeloblastosis (Myb) Proto-Oncogene Transcription Factor (AID 2282986); conditions: HepG2 Attagene CIS-FACTORIAL Myb reporter transcription; actives raise or lower the signal
Chain of Transcriptional activator Myb (Homo sapiens) (P10242 whole entry, looked up): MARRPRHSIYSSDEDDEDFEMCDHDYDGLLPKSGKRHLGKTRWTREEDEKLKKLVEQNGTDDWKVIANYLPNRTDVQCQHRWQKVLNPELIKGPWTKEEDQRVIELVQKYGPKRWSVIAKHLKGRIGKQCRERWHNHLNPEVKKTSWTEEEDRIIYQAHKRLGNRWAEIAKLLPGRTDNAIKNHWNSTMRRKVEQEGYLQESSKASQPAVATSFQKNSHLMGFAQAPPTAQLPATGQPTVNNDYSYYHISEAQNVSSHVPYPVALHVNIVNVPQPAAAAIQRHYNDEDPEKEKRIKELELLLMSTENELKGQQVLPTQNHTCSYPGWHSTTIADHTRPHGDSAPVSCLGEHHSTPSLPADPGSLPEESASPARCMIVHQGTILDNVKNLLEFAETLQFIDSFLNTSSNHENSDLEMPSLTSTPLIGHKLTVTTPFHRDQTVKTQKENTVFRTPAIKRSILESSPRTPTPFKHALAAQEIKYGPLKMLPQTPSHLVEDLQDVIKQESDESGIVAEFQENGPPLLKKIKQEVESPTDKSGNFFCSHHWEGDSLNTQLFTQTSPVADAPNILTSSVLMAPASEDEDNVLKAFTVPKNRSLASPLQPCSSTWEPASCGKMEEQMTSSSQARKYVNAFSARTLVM
How it was run: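 HepG2 cells were transiently transfected with cis-regulated multiple reporter transcription units reflecting endogenous Myb activity, then exposed to compound for 24 hours. Reporter mRNA was measured by RT-PCR with capillary electrophoresis; bidirectional fitting versus DMSO baseline.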

[6] = biological target: Nuclear respiratory factor 1 (Homo sapiens) (UniProt Q16656); assay: ATG_NRF1_CIS: Attagene CIS-FACTORIAL HepG2 Assay for human Nuclear Respiratory Factor 1 (NRF1) Orphan Gene (AID 2282987); conditions: HepG2 NRF1 cis-element reporter, Attagene multiplex; actives raise or lower the signal
Chain of Nuclear respiratory factor 1 (Homo sapiens) (Q16656 whole entry, looked up): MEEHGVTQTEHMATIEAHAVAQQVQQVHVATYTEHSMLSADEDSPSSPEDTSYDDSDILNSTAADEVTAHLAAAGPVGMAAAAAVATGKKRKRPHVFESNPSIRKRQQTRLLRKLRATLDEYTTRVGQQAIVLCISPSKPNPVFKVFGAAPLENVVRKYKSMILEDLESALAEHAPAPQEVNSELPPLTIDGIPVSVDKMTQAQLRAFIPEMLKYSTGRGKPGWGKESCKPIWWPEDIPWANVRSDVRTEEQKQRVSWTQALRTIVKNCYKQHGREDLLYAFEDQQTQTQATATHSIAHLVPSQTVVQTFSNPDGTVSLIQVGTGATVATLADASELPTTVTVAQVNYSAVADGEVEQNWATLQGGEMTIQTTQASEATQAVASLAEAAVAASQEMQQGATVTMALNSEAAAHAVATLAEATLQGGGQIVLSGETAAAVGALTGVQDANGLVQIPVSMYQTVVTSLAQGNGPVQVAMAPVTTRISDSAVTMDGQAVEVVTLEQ
How it was run: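 HepG2 cells transiently transfected with multiple reporter transcription units under cis-regulatory promoter control, so endogenous transcription-factor activity is read. After 24 h compound exposure, reporter mRNA quantified by RT-PCR, fluorescent labelling, HpaI digestion and capillary electrophoresis; bidirectional fitting versus DMSO.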

[7] = ATG_NFI_CIS: Attagene CIS-FACTORIAL HepG2 Assay for human Nuclear Factor I (NFI) (AID 2282989); conditions: HepG2 cis-regulatory reporter, NFI response element transcription; actives raise or lower the signal
How it was run: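 Reporter transcripts were measured by RT-PCR with fluorescent primer extension and capillary electrophoresis 24 h post-treatment. HepG2 cells carried transiently transfected cis-regulated reporter constructs reporting endogenous factor activity; gain or loss fitted against DMSO baseline.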

[8] = biological target: Myc proto-oncogene protein (Homo sapiens) (UniProt P01106); assay: ATG_Myc_CIS: Attagene CIS-FACTORIAL HepG2 Assay for human Myelocytomatosis (Myc) Proto-Oncogene Transcription Factor (AID 2282990); conditions: HepG2, Attagene cis-reporter transcription factor activity; actives raise or lower the signal
Chain of Myc proto-oncogene protein (Homo sapiens) (P01106 whole entry, looked up, the tested form may be a part): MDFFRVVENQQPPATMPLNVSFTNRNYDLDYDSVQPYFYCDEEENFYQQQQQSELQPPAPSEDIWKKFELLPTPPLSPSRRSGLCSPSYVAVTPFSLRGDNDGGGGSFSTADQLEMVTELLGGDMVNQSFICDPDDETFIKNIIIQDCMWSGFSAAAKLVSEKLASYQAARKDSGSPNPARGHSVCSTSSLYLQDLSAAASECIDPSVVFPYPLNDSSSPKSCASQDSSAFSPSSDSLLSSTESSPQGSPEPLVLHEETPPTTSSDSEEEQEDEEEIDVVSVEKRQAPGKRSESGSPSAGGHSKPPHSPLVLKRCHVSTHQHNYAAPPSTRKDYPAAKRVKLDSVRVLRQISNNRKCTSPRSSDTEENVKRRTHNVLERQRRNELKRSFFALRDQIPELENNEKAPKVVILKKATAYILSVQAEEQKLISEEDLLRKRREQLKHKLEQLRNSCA
How it was run: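 After 24 h chemical treatment of HepG2 cells carrying multiplexed cis-regulated reporter constructs, reporter transcripts quantified by RT-PCR and capillary electrophoresis of fluorescent fragments. Gain or loss fitted against DMSO baseline.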

[9] = ATG_NRF2_ARE_CIS: Attagene CIS-FACTORIAL HepG2 Assay for human Nuclear Factor Erythroid 2 Related Factor 2 (NFR2) response to Antioxidant Response Elements (ARE) (AID 2282992); conditions: HepG2 Attagene ARE/NRF2 reporter, transcription factor activity; actives raise or lower the signal;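 for AC50: reporter mRNA level measured by RT-PCR and capillary electrophoresis fluorescence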
How it was run: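 Fluorescence intensity of reporter-specific cDNA fragments, separated by capillary electrophoresis, reflects mRNA induction in transfected HepG2 cells at 24 h. Activity is fitted bidirectionally, DMSO serving as baseline.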

[10] = ATG_Oct_MLP_CIS: Attagene CIS-FACTORIAL HepG2 Assay for human Octamer-Binding Transcription Factor (Oct) (AID 2282993); conditions: HepG2 Attagene cis-factorial Oct reporter, mRNA; actives raise or lower the signal
How it was run: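 Readout is reporter transcript level from RT-PCR with fluorescent primer extension and capillary electrophoresis, fitted in both directions against DMSO. Transfected HepG2 reporter units report endogenous factor activity after 24 h dosing.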

[11] = biological target: Cellular tumor antigen p53 (Homo sapiens) (UniProt P04637); assay: ATG_p53_CIS: Attagene CIS-FACTORIAL HepG2 Assay for human p53 Transcription Factor (AID 2282994); conditions: HepG2 p53 cis-element reporter, Attagene mRNA; actives raise or lower the signal
Chain of Cellular tumor antigen p53 (Homo sapiens) (P04637 whole entry, looked up): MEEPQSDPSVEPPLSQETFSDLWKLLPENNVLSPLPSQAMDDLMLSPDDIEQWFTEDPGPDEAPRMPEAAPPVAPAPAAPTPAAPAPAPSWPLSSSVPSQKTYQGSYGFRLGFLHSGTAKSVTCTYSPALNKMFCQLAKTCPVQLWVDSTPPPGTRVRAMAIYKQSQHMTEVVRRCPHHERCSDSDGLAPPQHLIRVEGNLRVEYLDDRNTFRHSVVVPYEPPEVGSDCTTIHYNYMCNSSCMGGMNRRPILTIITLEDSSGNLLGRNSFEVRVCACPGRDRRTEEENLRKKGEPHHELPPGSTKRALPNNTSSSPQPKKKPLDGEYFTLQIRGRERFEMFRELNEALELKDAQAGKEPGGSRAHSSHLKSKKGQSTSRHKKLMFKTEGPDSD
How it was run: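 Transiently transfected HepG2 (multiple cis reporter transcription units); exposure 24 h; reporter RNA via RT-PCR, 6-FAM extension, 2 h HpaI digest at 37 C, CE detection; DMSO baseline.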

[12] = BSK_3C_TissueFactor: BioMAP Diversity Plus: 3C Assay for Tissue Factor Biomarker Activity (AID 2282997); conditions: BioMAP 3C HUVEC, tissue factor biomarker readout; actives raise or lower the signal
How it was run: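 In this endothelial system, HUVEC are treated for 24 h and Tissue Factor is assessed by ELISA, normalised to DMSO.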

[13] = BSK_3C_uPAR: BioMAP Diversity Plus: 3C Assay for Urokinase-type plasminogen activator receptor (uPAR) Biomarker Activity (AID 2282998); conditions: BioMAP 3C HUVEC, uPAR biomarker ELISA; actives raise or lower the signal
How it was run: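 Cell-surface uPAR on HUVEC (3C system) read by ELISA at 24 h post-treatment, with DMSO as baseline and fitting in both directions. Parallel cultures stained with SRB to flag overt cytotoxicity.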

[14] = BSK_3C_VCAM1: BioMAP Diversity Plus: 3C Assay for Vascular cell adhesion molecule 1 (VCAM1) Biomarker Activity (AID 2282999); conditions: BioMAP 3C HUVEC, VCAM1 ELISA, cytokine-stimulated; actives raise or lower the signal
How it was run: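 Activity fitted in both directions relative to DMSO, with ELISA measurement of the surface marker on primary HUVEC (3C) at 24 h post-treatment; parallel SRB staining (0.1% SRB, TCA-fixed, 560 nm) flagged overt cytotoxicity.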

[15] = BSK_4H_Eotaxin3: BioMAP Diversity Plus: 4H Assay for Eotaxin 3 Biomarker Activity (AID 2283000); conditions: primary human endothelial cells (HUVEC); actives raise or lower the signal;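 note: CCL26 protein level quantified by ELISA in parallel with SRB cytotoxicity check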
How it was run: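 ELISA quantitation of CCL26 (Eotaxin-3) protein from chemically dosed human vascular endothelial cells at 24 h; increases and decreases both scored relative to DMSO-treated baseline.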

[16] = biological target: Hepatocyte nuclear factor 4-alpha (Homo sapiens) (UniProt P41235); assay: ATG_HNF4a_TRANS: Attagene TRANS-FACTORIAL HepG2 Assay for human Hepatocyte Nuclear Factor 4 alpha (HNF4a) (AID 2282982; active = hit-call score of the fitted dose curve at least 0.9, where 1 is the maximum); conditions: HepG2 HNF4a transactivation reporter, mRNA readout
Chain of Hepatocyte nuclear factor 4-alpha (Homo sapiens) (P41235 whole entry, looked up, the tested form may be a part): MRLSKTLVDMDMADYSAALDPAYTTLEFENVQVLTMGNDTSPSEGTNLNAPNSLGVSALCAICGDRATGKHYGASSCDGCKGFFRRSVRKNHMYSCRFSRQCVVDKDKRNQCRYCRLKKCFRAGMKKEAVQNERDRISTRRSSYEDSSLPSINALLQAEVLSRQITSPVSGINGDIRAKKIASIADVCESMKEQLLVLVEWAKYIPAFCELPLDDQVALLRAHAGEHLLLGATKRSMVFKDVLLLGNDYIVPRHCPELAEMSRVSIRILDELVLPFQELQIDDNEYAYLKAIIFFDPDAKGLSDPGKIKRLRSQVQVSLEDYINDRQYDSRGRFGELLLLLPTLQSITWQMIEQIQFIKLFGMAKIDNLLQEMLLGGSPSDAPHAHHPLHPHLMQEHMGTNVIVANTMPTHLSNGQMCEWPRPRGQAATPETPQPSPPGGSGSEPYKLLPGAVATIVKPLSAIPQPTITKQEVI
How it was run: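 Activity of an exogenous HNF4a–Gal4 fusion scored as induced GAL4-UAS reporter transcripts after 24 h chemical exposure of transfected human HepG2 cells. Read-out via RT-PCR with 6-FAM labelling and capillary electrophoresis; rise over DMSO baseline.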

[17] = ATG_NF_kB_CIS: Attagene CIS-FACTORIAL HepG2 Assay for human Nuclear Factor Kappa B (NF-kB) (AID 2282991); conditions: HepG2 Attagene cis-factorial NF-kB reporter mRNA; actives raise or lower the signal
How it was run: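 HepG2 cells transiently transfected with multiplexed cis-element reporter units measuring endogenous transcription factor activity; reporter mRNA read 24 h after dosing by RT-PCR, fluorescent labelling, HpaI digestion and capillary electrophoresis. Bidirectional fit against DMSO baseline.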

[18] = biological target: Bile acid receptor (Homo sapiens) (UniProt Q96RI1); assay: ATG_FXR_TRANS: Attagene TRANS-FACTORIAL HepG2 Assay for Farnesoid X Receptor (FXR) (AID 2282979; active = hit-call score of the fitted dose curve at least 0.9, where 1 is the maximum;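 note: hits raise reporter mRNA above DMSO so AC50 marks FXR activation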); conditions: HepG2 Attagene TRANS FXR-GAL4 reporter transcription
Chain of Bile acid receptor (Homo sapiens) (Q96RI1 whole entry, looked up, the tested form may be a part): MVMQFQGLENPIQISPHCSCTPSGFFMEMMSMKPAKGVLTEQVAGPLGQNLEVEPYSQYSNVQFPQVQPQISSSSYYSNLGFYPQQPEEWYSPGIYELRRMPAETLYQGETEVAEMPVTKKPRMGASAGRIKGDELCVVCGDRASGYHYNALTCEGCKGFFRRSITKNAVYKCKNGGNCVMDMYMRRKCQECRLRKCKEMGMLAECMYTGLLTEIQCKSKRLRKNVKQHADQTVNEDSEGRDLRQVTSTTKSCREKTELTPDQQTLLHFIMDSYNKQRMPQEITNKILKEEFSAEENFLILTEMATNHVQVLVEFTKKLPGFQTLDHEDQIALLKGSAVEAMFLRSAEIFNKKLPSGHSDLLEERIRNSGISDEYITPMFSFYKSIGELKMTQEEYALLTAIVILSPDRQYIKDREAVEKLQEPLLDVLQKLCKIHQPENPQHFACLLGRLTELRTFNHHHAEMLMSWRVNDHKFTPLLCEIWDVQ
How it was run: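 After 24 h chemical treatment of transfected HepG2 cells, GAL4-UAS reporter transcripts driven by an exogenous FXR-GAL4 fusion were measured by RT-PCR and capillary electrophoresis. Increases over DMSO were fitted.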

[19] = biological target: Oxysterols receptor LXR-alpha (Homo sapiens) (UniProt Q13133); assay: ATG_LXRa_TRANS: Attagene TRANS-FACTORIAL HepG2 Assay for human Liver X Receptor alpha (LXRa) (AID 2282980; active = hit-call score of the fitted dose curve at least 0.9, where 1 is the maximum); conditions: HepG2 Attagene TRANS reporter, LXRa transactivation
How it was run: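 In this multiplexed TRANS system, compounds act on HepG2 cells carrying GAL4-UAS reporter units and a receptor-GAL4 fusion for 24 h. Induced reporter RNA is amplified, fluorescently labelled and sized by capillary electrophoresis, with DMSO as baseline.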

[20] = biological target: Oxysterols receptor LXR-beta (Homo sapiens) (UniProt P55055); assay: ATG_LXRb_TRANS: Attagene TRANS-FACTORIAL HepG2 Assay for human Liver X Receptor beta (LXRb) (AID 2282981; active = hit-call score of the fitted dose curve at least 0.9, where 1 is the maximum); conditions: HepG2 Attagene TRANS GAL4-LXRb reporter, mRNA
Chain of Oxysterols receptor LXR-beta (Homo sapiens) (P55055 whole entry, looked up, the tested form may be a part): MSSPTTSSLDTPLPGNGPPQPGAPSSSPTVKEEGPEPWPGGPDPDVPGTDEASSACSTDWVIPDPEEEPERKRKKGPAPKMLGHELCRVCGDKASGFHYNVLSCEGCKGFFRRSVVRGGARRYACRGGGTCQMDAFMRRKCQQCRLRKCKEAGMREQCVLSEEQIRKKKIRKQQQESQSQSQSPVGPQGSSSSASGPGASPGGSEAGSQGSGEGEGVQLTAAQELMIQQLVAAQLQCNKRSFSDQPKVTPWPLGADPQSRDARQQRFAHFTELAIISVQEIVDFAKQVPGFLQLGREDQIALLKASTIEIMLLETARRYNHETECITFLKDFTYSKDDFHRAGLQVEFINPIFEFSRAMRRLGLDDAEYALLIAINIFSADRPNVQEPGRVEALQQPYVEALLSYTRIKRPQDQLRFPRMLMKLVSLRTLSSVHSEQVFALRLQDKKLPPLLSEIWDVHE
How it was run: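 After 24 h chemical treatment of transfected HepG2 cells carrying exogenous NR-Gal4 chimeras, reporter mRNA was quantified by fluorescent RT-PCR and capillary electrophoresis; activity taken as increase over DMSO controls.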

Measured: AC50

CCCCC(CC)COCCC#N (configuration not stated)
not listed: [16] | [17] | [18] | [19] | [20]
inactive: all other assays above

Cc1ccc(C(C)C)cc1O
not listed: [11] | [12] | [13] | [14] | [15] | [18] | [19] | [20]
inactive: all other assays above

Cc1cc(C2(c3cc(C)c(O)cc3C)OS(=O)(=O)c3ccccc32)c(C)cc1O
not listed: [3] | [4] | [11] | [17] | [18] | [19] | [20]
inactive: all other assays above

NCCOCCO
inactive: [1] | [16] | [5] | [6] | [7] | [8] | [9] | [10] | [11]

CCCCCCC#CC(=O)OC
inactive: [1] | [16] | [2] | [3] | [5] | [6] | [7] | [8] | [10]
active: [9] 21.6 µM

CC1(C)[C@H]2CC[C@]1(C)[C@H](O)C2
inactive: [1] | [2] | [3] | [4] | [6] | [7] | [8] | [9] | [10] | [11]

O=Nc1ccc(Nc2ccccc2)cc1
active: [6] 56.3 µM | [7] 56.4 µM | [17] 12.1 µM | [9] 7.16 µM | [10] 33.4 µM | [11] 54.3 µM
inactive: [18] | [19] | [20] | [16] | [3] | [5] | [8]

N#Cc1ccccc1
not listed: [12] | [13] | [14] | [15] | [18] | [19] | [20]
inactive: all other assays above

O=[N+]([O-])c1cc(C(F)(F)F)ccc1Cl
active: [9] 50.9 µM
not listed: [4] | [17] | [18] | [19] | [20]
inactive: all other assays above

S=C(S)NCCNC(=S)S
inactive: [1] | [2] | [3] | [5] | [7] | [8] | [9]
